Here are results for 35 compounds from PubChem BioAssay.

The structures appear in SMILES notation.

E3 ubiquitin-protein ligase XIAP (Homo sapiens), sequence (P98170 whole entry, looked up): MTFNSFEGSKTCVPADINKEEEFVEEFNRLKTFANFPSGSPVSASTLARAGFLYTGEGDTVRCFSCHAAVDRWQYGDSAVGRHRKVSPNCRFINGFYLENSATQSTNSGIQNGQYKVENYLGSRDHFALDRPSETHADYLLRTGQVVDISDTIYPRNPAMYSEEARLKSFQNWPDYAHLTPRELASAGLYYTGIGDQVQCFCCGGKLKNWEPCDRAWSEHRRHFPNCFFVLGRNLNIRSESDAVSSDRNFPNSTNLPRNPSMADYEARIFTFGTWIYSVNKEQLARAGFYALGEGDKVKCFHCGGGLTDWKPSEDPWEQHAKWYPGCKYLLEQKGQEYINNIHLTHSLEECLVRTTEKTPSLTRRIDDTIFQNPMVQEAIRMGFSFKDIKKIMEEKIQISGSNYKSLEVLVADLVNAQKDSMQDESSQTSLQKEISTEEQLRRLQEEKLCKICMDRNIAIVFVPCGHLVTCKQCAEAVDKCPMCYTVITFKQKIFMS

Test system in the first experiment: not listed separately
Briefly: RPMI8226 myeloma cell viability, profiling panel, resazurin fluorescence, basal, 24 h, PK04 Diversity Set (AID 1180).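 Note: RPMI8826 multiple myeloma cell line at 5000 cells per well; test concentration not given here.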 Particulars: higher = more signal. On the technique in general: Resazurin is reduced to fluorescent resorufin, in cell work by metabolically active cells.
`C=C(COC)/C(=C/C[C@H](OC(C)=O)c1ccc(CO)o1)c1cc(C(=O)OC)ccc1OC` showed a z-score of -0.746.
The same measure, in the same setting: as for `COC(=O)[C@@]1(Cc2ccc(OC)cc2)[C@@H]2C(=CC(=O)[C@H]2CC(=O)C(=O)N2CCCC2)CN1C(=O)c1ccccc1`, the figure is -0.663; as for `Cc1ccc(N2C(=O)c3ccccc3[C@@H](C(=O)NC3CC3)[C@@H]2c2ccc(CO)cc2)nc1`, 0.154.
The same measure, in the same setting: the value for `COCCOC(=O)N1C(=O)[C@@]2(c3cc(C#CCC(C(=O)OC)C(=O)OC)ccc31)[C@H](C(=O)Nc1nc3ccccc3s1)[C@H]1C(=O)O[C@H](c3ccccc3)[C@H](c3ccccc3)N1[C@@H]2c1ccccc1OCCO` was -0.39; that for `COCCOC(=O)N1C(=O)[C@@]2(c3cc(C#CCC(C(=O)OC)C(=O)OC)ccc31)[C@H](c1ccccc1OCCO)N1[C@H](c3ccccc3)[C@H](c3ccccc3)OC(=O)[C@H]1[C@@H]2C(=O)NC[C@H](O)c1ccccc1` was -3.62; that for `CCCC[C@@H]1C[C@H]1[C@@H](NC(=O)c1ccccc1)c1ccc(C(=O)OC)cc1` was 0.0845.
The same measure, in the same setting: the value for `O=C1[C@@]23C=C(Br)[C@H](C[C@@H]2CCOC3)[C@@]12CO2` was 0.428.

A further experiment concerns the target E3 ubiquitin-protein ligase XIAP (Homo sapiens) (UniProt P98170). Briefly: XIAP binders, primary screen, biophysical, small-molecule microarray, fluorescence 635 nm (AID 1181).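 Note: score merges 667 nm emission and signal to noise over triplicate slides.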 Particulars: small-molecule microarray binding, higher = more signal.
`C=C(/C(=C/C[C@H](OC(C)=O)c1ccc(CO)o1)c1cc(C(=O)OC)ccc1OC)C(C)C`: the composite z-score was -0.0807.
The same measure, in the same setting: the value for `COC(=O)[C@@]1(Cc2ccccc2)N=C(c2ccc(OCCCO)cc2)O[C@H]1c1ccccc1` was 0.244; that for `CC(C)C[C@@H]1NC(=O)[C@@H]2C[C@H](C(=O)NCc3ccc(F)cc3)[C@H](c3cccc(OCCO)c3)N2C1=O` was -0.052; that for `O=C1c2ccccc2[C@](Cc2ccccc2I)(C(=O)NCCN2CCOCC2)[C@H](c2ccc(CO)cc2)N1C1CCCCC1` was 0.0623.
Turning to `O=C1c2ccccc2[C@](Cc2ccccc2I)(C(=O)NCCN2CCOCC2)[C@H](c2ccc(CO)cc2)N1Cc1ccccc1Cl`, the composite z-score was -0.102.
On the same count and under the same terms, as for `CC(C)C(=C=CC[C@@H](O)c1ccc(OCCO)cc1)C[C@@H](O)COCc1ccccc1`, the figure is 0.108; as for `COC(=O)[C@]1(CCC(=O)OC(C)(C)C)N=C(c2ccc(OCCCO)cc2)O[C@@H]1c1ccccc1CN=[N+]=[N-]`, -0.0773.
On the same count and under the same terms, as for `NC(=O)NCC#Cc1ccc2c(c1)[C@]1(C(=O)N2)[C@H](c2ccccc2OCCO)N2[C@H](c3ccccc3)[C@H](c3ccccc3)OC(=O)[C@H]2[C@@H]1C(=O)Nc1nc2ccccc2s1`, the figure is -0.102.
The same measure, in the same setting: the value for `C=CCC(OC(C)=O)[C@@H]1[C@@H](N(Cc2ccc(-c3ccccc3)cc2)C(=O)Cc2ccc(OC)cc2)c2cc(OCCCO)ccc2N1C(=O)Cc1ccc2ccccc2c1` (some centres not stated) was 0.098.
In turn, `C=C(CCCC)C(=O)CC[C@@H](OC(=O)c1ccccc1-c1ccccc1C(=O)O)c1ccc(OCCO)cc1` showed a composite z-score of -0.182.
`CCCC[C@@H]1C[C@H]1[C@@H](NC(=O)c1ccco1)c1ccccc1C(F)(F)F` displayed a composite z-score of 0.271.
The same measure, in the same setting: the value for `CCOC(=O)C[C@H]1[C@H](OC(=O)c2cc3ccccc3oc2=O)[C@@H](NC(=O)c2ccccc2)c2cc(OCCCO)ccc2N1C(=O)c1ccc2ccccc2n1` was -0.28; that for `CCN(CC)c1ccc(N2CC=CC34O[C@@H]5C=CCCOC(=O)C5[C@H]3C(=O)N(CCCCCCO)[C@@H]4C2=O)cc1` (some centres not stated) was 0.127.
On the same count and under the same terms, as for `COC(=O)[C@@]1(Cc2ccccc2)[C@H]2c3cc(C(=O)N(C)C)n(Cc4ccsc4Br)c3C[C@H]2CN1C(=O)c1ccccc1`, the figure is 0.0496; as for `COCCOC(=O)N1C(=O)[C@@]2(c3ccccc31)[C@H](c1ccccc1OCCO)N1[C@H](c3ccccc3)[C@H](c3ccccc3)OC(=O)[C@H]1[C@@H]2C(=O)N1CCN(c2ncccn2)CC1`, -0.16; as for `O[C@@H](Cc1ccccc1)[C@H]1C2C=CCCC=C2CN1Cc1cccc(Cl)c1` (some centres not stated), -0.365.
On the same count and under the same terms, the value for `COc1cc2c(cc1OC)CN(C(=O)[C@@H]1[C@H]3C(=O)O[C@H](c4ccccc4)[C@H](c4ccccc4)N3[C@H](c3ccccc3OCCO)[C@@]13C(=O)Nc1ccc(C#CCCO)cc13)CC2` was 0.271; that for `Cc1ccc(S[C@]2(C(=O)O)CC(=O)N(C(C)C)[C@@H]2c2ccc(CO)cc2I)cc1` was -0.122; that for `O=C1O[C@H](c2ccccc2)[C@H](c2ccccc2)N2[C@H]1[C@@H](C(=O)N1CCCCCCC1)[C@]1(C(=O)Nc3ccc(C#CCCO)cc31)[C@H]2c1ccccc1OCCO` was 2.87.
Regarding `C=CCNC(=O)[C@@H]1[C@H]2C(=O)O[C@H](c3ccccc3)[C@H](c3ccccc3)N2[C@H](c2ccc(O)cc2)[C@@]12C(=O)N(C(=O)OCCOC)c1ccc(C#CCNC(N)=O)cc12`, the composite z-score is -0.17.
Compound `O=C(c1ccccc1)N1C(=O)[C@@]2(Cc3ccccc31)N=C(c1ccc(OCCCO)cc1)O[C@H]2c1ccccc1` gave a composite z-score of 0.327.
The same measure, in the same setting: as for `C=C(/C(=C/C[C@H](OC(C)=O)c1ccccc1OCCO)c1cnc2ccccc2c1)C(C)C`, the figure is -0.238; as for `CC(C)C(CO)N1C(=O)[C@@H]2C3C(=O)OCCC/C=C\[C@H]3OC23C=CCN(CCN2CCOCC2)C(=O)[C@@H]13` (some centres not stated), 0.0191.
In turn, `CCCC[C@H]1OB(O)C[C@H]2C1=C(COC)C[C@H]1C(=O)N(C)C(=O)[C@H]12` showed a composite z-score of 0.144.
On the same count and under the same terms, the value for `COC(=O)[C@@]1(Cc2ccc(F)cc2)[C@H]2c3cc(C(=O)N(C)C)n(Cc4ccc(Cl)c(C(F)(F)F)c4)c3C[C@H]2CN1C(=O)c1ccccc1` was 0.929; that for `COc1ccc(CCNC(=O)[C@@]2(Sc3ccc(C)cc3)CC(=O)N(C3Cc4ccccc4C3)[C@@H]2c2ccc(CO)cc2I)cc1` was 0.148.
Same read-out and setting: the value for `CCCC[C@H]1OB(O)C[C@H]2C1=C(COC)Cn1c(=O)n(-c3ccccc3)c(=O)n12` was -0.053; that for `CN(C)CCCCCCNC(=O)[C@@H]1C[C@@H]2C(=O)N[C@@H](Cc3ccccc3)C(=O)N2[C@@H]1c1ccc(O)cc1` was 0.458.
On the same count and under the same terms, the value for `C=C(COC)/C(=C/C[C@H](OC(C)=O)c1ccc(CO)o1)c1cc(C(=O)OC)ccc1OC` was 0.0101; that for `COC(=O)[C@@]1(Cc2ccc(OC)cc2)[C@@H]2C(=CC(=O)[C@H]2CC(=O)C(=O)N2CCCC2)CN1C(=O)c1ccccc1` was -0.0118; that for `Cc1ccc(N2C(=O)c3ccccc3[C@@H](C(=O)NC3CC3)[C@@H]2c2ccc(CO)cc2)nc1` was -0.128.
In the case of `COCCOC(=O)N1C(=O)[C@@]2(c3cc(C#CCC(C(=O)OC)C(=O)OC)ccc31)[C@H](C(=O)Nc1nc3ccccc3s1)[C@H]1C(=O)O[C@H](c3ccccc3)[C@H](c3ccccc3)N1[C@@H]2c1ccccc1OCCO`, the composite z-score came to 0.109.
`COCCOC(=O)N1C(=O)[C@@]2(c3cc(C#CCC(C(=O)OC)C(=O)OC)ccc31)[C@H](c1ccccc1OCCO)N1[C@H](c3ccccc3)[C@H](c3ccccc3)OC(=O)[C@H]1[C@@H]2C(=O)NC[C@H](O)c1ccccc1` displayed a composite z-score of 0.177.
The compound `CCCC[C@@H]1C[C@H]1[C@@H](NC(=O)c1ccccc1)c1ccc(C(=O)OC)cc1` gave a composite z-score of -0.0143.
Same read-out and setting: the value for `O=C1[C@@]23C=C(Br)[C@H](C[C@@H]2CCOC3)[C@@]12CO2` was 0.188.
